From the OligoGym collection come the findings set out here.

Some targets named below: B3GNT9; AWAT2; BARX2; BABAM1; AVPR1B; BAX; BBC3.
Common to all, as to test: pooled miR-30 sensor sort-seq; sequence = guide strand
What all share (conditions): shRNA
Also: reference of the scale not given here.

Sequence TTAGGTTAAAAAAGGTGTCGTC came in with a sensor-assay potency score (higher = more potent) with B3GNT9 of -0.179. In the assay with AWAT2, TAGACATTACATATTCTCTGAG gave a sensor-assay potency score (higher = more potent) of 0.0457.

TGCTTCACAGAGCTCCTCCTGC yielded a sensor-assay potency score (higher = more potent) with BARX2 of -0.821. The same measure, in the same setting: then TGTTCCGTCTCTGACTCGCTGC, with -0.452. Take TTTGTCCGCACGAACATCTCAA: the sensor-assay potency score (higher = more potent) with BABAM1 is -0.413. In the assay with B3GNT9, TGCACTACAACCAGCTCACGGT displayed a sensor-assay potency score (higher = more potent) of -0.863. In turn, TTATCCATGACAAACTAGGAGT gave a sensor-assay potency score (higher = more potent) with BABAM1 of -0.739. Sequence ATATTTAGCCACGATCTCCTGG returned a sensor-assay potency score (higher = more potent) with AWAT2 of -0.175. Consider AAGTGGATCTCCTTGAGCGTTA, for which the sensor-assay potency score (higher = more potent) with B3GNT9 was -0.755. In the assay with AWAT2, ATAAGCACAGTGACAGGCCAGT returned a sensor-assay potency score (higher = more potent) of -0.973.

In the assay with BABAM1, TTCTCTGGACAGTTGACCCTTG gave a sensor-assay potency score (higher = more potent) of 0.0913. AATTACGTCACCAGCAAGCAGG came in with a sensor-assay potency score (higher = more potent) with B3GNT9 of -1.35. On to TAAGTGCAGCACGAACAGGTGC, for which the sensor-assay potency score (higher = more potent) with AVPR1B was -0.436.

Take TTCTTGGTGGACGCATCCTGAG: in the assay with BAX, the sensor-assay potency score (higher = more potent) was -1.72.

The sequence TTGAGGTCGTCCGCCATCCGCC showed a sensor-assay potency score (higher = more potent) with BBC3 of -1.67. Still for that read-out and setting: under TCCGCCGCTCGTACTGTGCGTT stands -1.32; under TTGTACAGGACCCTCCAGGGTG, -1.05.

Consider TCGTCGATCATGAAAGTCTTGT, for which the sensor-assay potency score (higher = more potent) with BARX2 is -0.832. Same read-out and setting: then TCCGTCTCTGACTCGCTGCTGG, with -0.99.

With ATCAGTTCCGGCACCTTGGTGC, the sensor-assay potency score (higher = more potent) with BAX was -0.369. Same read-out and setting: under TTCATGATCTGCTCAGAGCTGG stands 0.0889. For the sequence TTTAAGAACCATTTTCTTCCAT, the sensor-assay potency score (higher = more potent) with BARX2 worked out at 0.594. Take TTGGATCCAGCCCAACAGCCGC: in the assay with BAX, the sensor-assay potency score (higher = more potent) was -1.52. For TATACAGTATCTTACAGGCTGG, the sensor-assay potency score (higher = more potent) with BBC3 was -0.558. In turn, TTGACAAATACTTCTGCTTCTG registered a sensor-assay potency score (higher = more potent) in the assay with BARX2 of -0.22. As for TCGATCCTGGATGAAACCCTGA, in the assay with BAX, the sensor-assay potency score (higher = more potent) is -0.785. As to ATGATCTGCTCAGAGCTGGTGG, the sensor-assay potency score (higher = more potent) with BAX is -1.15.

Turning to AACATGTCAGCTGCCACTCGGA, in the assay with BAX, the sensor-assay potency score (higher = more potent) was -1.25. For TACAGTATCTTACAGGCTGGGC, in the assay with BBC3, the sensor-assay potency score (higher = more potent) is -0.231. TAGAAAAGGGCGACAACCCGGC yielded a sensor-assay potency score (higher = more potent) with BAX of -0.132. On the same count and under the same terms, then TTGCCGTCAGAAAACATGTCAG, with -0.725. Same read-out and setting: under ATGCGCTTGAGACACTCGCTCA stands -1.61. TTGTCTCCGCCGCTCGTACTGT yielded a sensor-assay potency score (higher = more potent) with BBC3 of -1.

In the assay with BBC3, TACAGGACCCTCCAGGGTGAGG gave a sensor-assay potency score (higher = more potent) of -1.57. As for TTAAGAACCATTTTCTTCCATT, the sensor-assay potency score (higher = more potent) with BARX2 was -0.688. In the case of TAGGAGAGGAGGCCGTCCCAAC, the sensor-assay potency score (higher = more potent) with BAX is -1.61.
